# According to PubChem BioAssay:
# The source made the active and inactive calls.
# Assays:
# [1] = test system: Human papillomavirus type 1a protein E7 (residues 44-93); assay: small molecules binding HPV E7 44-93 – biochemical, small-molecule microarray, residues 44-93, 635 nm fluorescence, primary screen (AID 1108); conditions: fluorescence 635 nm, higher = more signal;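 note: E7 fragment applied at 1 µg/mL in TBST for 1 h at 4 C; score combines spot fluorescence with its signal to noise ratio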
# [2] = hepatitis C replication reporter changes, two-sided – Huh7 cells, luciferase reporter, HCV replication inhibitor project, primary screen (AID 1109); conditions: Huh7 HCV replicon luciferase reporter, 48 h; higher = more signal;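 note: huh7 hepatoma cells harbouring a luciferase neomycin HCV replicon reporter; luciferase luminescence as measure of HCV replicon replication; test concentration not given here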
# [3] = biological target: Left-right determination factor 2 (Homo sapiens) (UniProt O00292); assay: small molecules binding LEFTY2 protein – biochemical, small-molecule microarray, 635 nm fluorescence scan, primary screen (AID 1110); conditions: higher = more signal
# Chain of Left-right determination factor 2 (Homo sapiens) (O00292 whole entry, looked up): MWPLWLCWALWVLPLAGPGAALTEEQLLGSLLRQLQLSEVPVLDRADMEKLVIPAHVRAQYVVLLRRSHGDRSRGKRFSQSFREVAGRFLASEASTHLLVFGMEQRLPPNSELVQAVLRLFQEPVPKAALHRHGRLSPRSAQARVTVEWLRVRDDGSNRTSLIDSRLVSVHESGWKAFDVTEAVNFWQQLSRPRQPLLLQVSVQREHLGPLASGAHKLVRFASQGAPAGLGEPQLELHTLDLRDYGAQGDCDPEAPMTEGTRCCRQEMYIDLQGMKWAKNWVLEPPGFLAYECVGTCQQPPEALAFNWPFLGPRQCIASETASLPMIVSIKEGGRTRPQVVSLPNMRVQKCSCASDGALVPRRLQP
# [4] = biological target: Calmodulin-1 (Homo sapiens) (UniProt P0DP23); assay: small molecules binding calmodulin-1 with EGTA – biochemical, small-molecule microarray, Cy5-labelled CALM1, profiling panel (AID 1111); conditions: Cy5-CALM1 binding fluorescence, higher = more signal;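 note: labelled calmodulin applied in Tris saline Tween buffer holding calcium plus EGTA and DTT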
# [5] = biological target: Calmodulin-1 (Homo sapiens) (UniProt P0DP23); assay: small molecules binding Ca-loaded calmodulin-1 – biochemical, small-molecule microarray, Cy5-labelled CALM1, plus calcium, artefact control for SMM control-protein annotation, profiling panel (AID 1112); conditions: Cy5-CALM1 binding fluorescence, higher = more signal;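 note: score merges spot fluorescence with signal to noise from triplicate slides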
# [6] = probe aWnt5a binding to arrayed compounds – biochemical, biotinylated probe, 635/667 nm fluorescence, primary screen (AID 1113); conditions: small-molecule microarray, higher = more signal;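 note: score merges 667 nm fluorescence intensity with signal-to-noise per printed feature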
# [7] = probe aShh binding to arrayed compounds – biochemical, biotinylated probe, 635/667 nm fluorescence, primary screen (AID 1114); conditions: small-molecule microarray, higher = more signal;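 note: probe is biotin-labelled aShh protein from a stem cell growth factor screen; measures binding of labelled protein to compounds printed on the slide; score merges feature fluorescence at 667 nm with signal-to-noise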
# [8] = probe aNog binding to arrayed compounds – biochemical, biotinylated probe, 635/667 nm fluorescence, primary screen (AID 1115); conditions: small-molecule microarray, higher = more signal;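 note: probe is biotinylated aNog protein used at 0.15 µg/mL for 1 h at 4 C; z-score combines 667 nm fluorescence of each spot with its signal to noise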
# [9] = biological target: Torsin-1A-interacting protein 1 (Homo sapiens) (UniProt Q5JTV8); assay: compound microarray binding of lysate hLAP1 – cell lysate, small-molecule microarray, COS7 lysate, 635/667 nm fluorescence, primary screen (AID 1116); conditions: 635 nm fluorescence, higher = more signal
# Chain of Torsin-1A-interacting protein 1 (Homo sapiens) (Q5JTV8 whole entry, looked up): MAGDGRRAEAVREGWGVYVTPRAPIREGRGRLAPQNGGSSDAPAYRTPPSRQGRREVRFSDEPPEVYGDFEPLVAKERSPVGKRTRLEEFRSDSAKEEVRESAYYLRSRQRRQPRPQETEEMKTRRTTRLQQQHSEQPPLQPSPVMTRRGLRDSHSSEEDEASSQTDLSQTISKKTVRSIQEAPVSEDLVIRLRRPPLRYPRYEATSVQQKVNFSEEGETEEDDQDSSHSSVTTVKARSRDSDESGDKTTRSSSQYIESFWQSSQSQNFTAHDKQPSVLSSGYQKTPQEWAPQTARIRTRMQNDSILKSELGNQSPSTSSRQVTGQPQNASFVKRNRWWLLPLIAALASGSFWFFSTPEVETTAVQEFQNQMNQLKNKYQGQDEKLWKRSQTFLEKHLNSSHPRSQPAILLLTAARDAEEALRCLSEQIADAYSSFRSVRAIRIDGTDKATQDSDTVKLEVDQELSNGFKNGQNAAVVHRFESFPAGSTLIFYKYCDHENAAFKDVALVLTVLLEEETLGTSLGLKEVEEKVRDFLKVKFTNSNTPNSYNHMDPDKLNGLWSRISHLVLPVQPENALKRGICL
# [10] = biological target: Alpha-bungarotoxin (Bungarus multicinctus) (UniProt P60615); assay: compounds binding labelled alpha-BTX control protein – biochemical, small-molecule microarray, Alexa647 label, 635/667 nm fluorescence, artefact control for SMM control protein annotation, profiling panel (AID 1117); conditions: alpha-BTX-A647 binding fluorescence, higher = more signal
# Chain of Alpha-bungarotoxin (Bungarus multicinctus) (P60615 whole entry, looked up): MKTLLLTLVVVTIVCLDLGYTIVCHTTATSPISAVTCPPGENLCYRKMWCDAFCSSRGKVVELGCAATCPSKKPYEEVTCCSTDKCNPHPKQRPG
# Albumin (Bos taurus) = Albumin (Bos taurus) (UniProt P02769); assay: compounds binding labelled BSA control protein – biochemical, small-molecule microarray, Alexa647 label, 635/667 nm fluorescence, artefact control for SMM control protein annotation, profiling panel (AID 1118); conditions: BSA-A647 binding, fluorescence 635 nm, higher = more signal;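 note: score merges 667 nm emission intensity and signal-to-noise per printed compound spot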
# Chain of Albumin (Bos taurus) (P02769 whole entry, looked up): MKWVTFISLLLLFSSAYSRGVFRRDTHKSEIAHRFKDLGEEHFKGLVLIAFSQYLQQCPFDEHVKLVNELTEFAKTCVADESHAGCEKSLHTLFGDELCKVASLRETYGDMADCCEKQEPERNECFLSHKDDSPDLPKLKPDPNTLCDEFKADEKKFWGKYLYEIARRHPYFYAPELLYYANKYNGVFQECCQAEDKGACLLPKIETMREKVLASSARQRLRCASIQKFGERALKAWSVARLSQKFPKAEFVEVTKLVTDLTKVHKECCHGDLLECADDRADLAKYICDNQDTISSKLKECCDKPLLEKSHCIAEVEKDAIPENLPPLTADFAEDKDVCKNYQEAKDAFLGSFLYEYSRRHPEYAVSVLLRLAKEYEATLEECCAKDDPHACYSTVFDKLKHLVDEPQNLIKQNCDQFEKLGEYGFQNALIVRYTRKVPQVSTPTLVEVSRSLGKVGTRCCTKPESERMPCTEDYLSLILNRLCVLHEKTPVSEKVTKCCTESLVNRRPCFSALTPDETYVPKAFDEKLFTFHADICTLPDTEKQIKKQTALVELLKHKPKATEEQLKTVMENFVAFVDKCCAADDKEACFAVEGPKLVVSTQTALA
# [11] = probe aXIP binding to arrayed compounds – biochemical, NeuroSMM set, 635/667 nm fluorescence, primary screen (AID 1119); conditions: small-molecule microarray, higher = more signal, called active from +8 up or from −8 down;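 note: probe is the protein aXip251-270 applied at 1 µg/mL to compound-printed slides; binding of probe to printed compounds measured as 667 nm fluorescence plus signal to noise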
# [12] = probe aNOTCH3 binding on compound microarray – biochemical, small-molecule microarray, 635/667 nm fluorescence, primary screen (AID 1120); conditions: higher = more signal;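 note: probe is a biotin-tagged antibody raised against NOTCH3 rather than NOTCH3 protein; score merges spot fluorescence near 667 nm with spot signal to noise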
# [13] = probe aNOTCH2 binding on compound microarray – biochemical, small-molecule microarray, 635/667 nm fluorescence, primary screen (AID 1121); conditions: higher = more signal;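 note: score merges feature fluorescence read at 667 nm with its signal to noise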
# [14] = biological target: Carbonic anhydrase 2 (Homo sapiens) (UniProt P00918); assay: compounds binding carbonic anhydrase 2 – biochemical, small-molecule microarray, Alexa647-labelled CAII, profiling panel (AID 1122); conditions: CAII-A647 binding fluorescence, higher = more signal
# [15] = COS7 lysate on small-molecule microarray, probe aHis, 635 nm (AID 1123); conditions: COS7 cell lysate, fluorescence, higher = more signal;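 note: z-score combines 667nm fluorescence intensity with signal-to-noise per printed compound spot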
# [16] = probe aLAP1 signal on lysate-treated microarray – cell lysate, small-molecule microarray, COS7 lysate, primary screen (AID 1124); conditions: probe aLAP1, fluorescence, higher = more signal;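 note: lysate comes from COS7 cells expressing LAP1 and is applied at 0.3 µg/mL; score merges spot fluorescence near 667 nm with signal-to-noise over triplicate slides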
# Sam68 (KHDRBS1) = assay: compounds binding KHDRBS1 protein – biochemical, small-molecule microarray, 635 nm fluorescence, primary screen (AID 1125); conditions: higher = more signal;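 note: score merges 667 nm channel intensity with signal to noise over triplicate slides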
# [17] = test system: Chordin-like protein 2 (CHRDL2); assay: compounds binding chordin-like 2 – biochemical, small-molecule microarray, 635 nm fluorescence, primary screen (AID 1126); conditions: fluorescence 635 nm, higher = more signal;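 note: printed compound slides probed with Chrdl2 protein at 4 µg/mL for 1 h at 4 C; score merges 667 nm emission intensity with signal to noise over three replicate slides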
# [18] = biological target: Concanavalin-A (Canavalia ensiformis) (UniProt P02866); assay: compounds binding concanavalin A lectin – biochemical, small-molecule microarray, Alexa647 label, 635 nm, artefact control for SMM control protein annotation, primary screen (AID 1127); conditions: ConA-A647 binding fluorescence, higher = more signal;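 note: z combines 667 nm emission intensity with signal-to-noise across three replicate slides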
# Chain of Concanavalin-A (Canavalia ensiformis) (P02866 whole entry, looked up): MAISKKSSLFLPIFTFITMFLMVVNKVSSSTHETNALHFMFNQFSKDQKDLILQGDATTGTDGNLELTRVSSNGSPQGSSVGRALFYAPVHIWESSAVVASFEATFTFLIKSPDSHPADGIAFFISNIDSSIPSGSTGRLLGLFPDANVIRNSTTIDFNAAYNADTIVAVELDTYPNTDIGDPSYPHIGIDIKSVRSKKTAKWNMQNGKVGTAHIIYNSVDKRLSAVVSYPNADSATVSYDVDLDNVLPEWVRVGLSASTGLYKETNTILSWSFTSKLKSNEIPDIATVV
SMILES,composite z-score [1],z-score [2],composite z-score [3],composite z-score [4],composite z-score [5],composite z-score [6],composite z-score [7],composite z-score [8],composite z-score [9],composite z-score [10],composite z-score (Albumin (Bos taurus)),composite Z-score [11],composite z-score [12],composite z-score [13],composite z-score [14],composite z-score [15],composite z-score [16],composite z-score (Sam68 (KHDRBS1)),composite z-score [17],composite z-score [18]
COCCOC(=O)N1C(=O)[C@@]2(c3cc(C#CC4(O)CCCCCC4)ccc31)[C@H](C(=O)N1CCCCCCC1)[C@H]1C(=O)O[C@H](c3ccccc3)[C@H](c3ccccc3)N1[C@@H]2c1ccccc1OCCO,1.42,-1.61,0.487,1.79,1.22,0.265,0.906,2.36,1.62,1.49,0.155,0.176 (inactive),0.922,0.191,0.452,2.83,0.542,1.33,1.09,0.827
COc1ccc(NN2C(C(O)c3ccc(OC)c(OCc4ccccc4)c3)C=CC3C(=O)N(C4CCCCC4)C(=O)C32)cc1 (stereo not given),1.4,-1.21,-0.167,1.15,0.63,0.135,0.213,0.751,0.637,1.82,0.976,0.745 (inactive),0.252,-0.122,0.274,2.52,0.0516,1.24,0.275,1.11
CCOC(=O)[C@H]1C[C@H]2O[C@@]23C[C@H]1C(=O)N1CCCC1[C@@H]3O[Si](C)(C)C(C)(C)C (stereo not given in full),-0.917,-0.633,-0.0688,-0.821,-0.392,-0.184,-0.138,-0.202,-0.132,-0.789,-0.505,0.545 (inactive),0.0203,-0.102,-0.123,0.178,-0.244,-0.445,-0.694,-1.61
CCOC(=O)[C@H]1C/C=C/C[C@H](C(=O)OCC)C(=O)O[C@H]2[C@@H](OC)O[C@H](CO)[C@@H](OC(=O)Nc3ccc4c(c3)OCO4)[C@@H]2OC1=O,0.433,-3.52,-0.261,0.346,0.152,0.0608,0.28,0.122,0.591,0.167,0.783,0.622 (inactive),0.0927,-0.0425,0.484,1.74,0.143,0.521,-0.384,0.468
Cc1ccc(S[C@]2(C(=O)NCC(C)C)CC(=O)N(Cc3ccccc3)[C@@H]2c2ccc(CO)cc2I)cc1,1.29,-2.6,0.118,0.425,0.473,-0.063,-0.196,-0.67,0.0825,0.545,0.256,0.552 (inactive),0.0301,-0.125,0.633,1.21,0.888,1.18,0.718,0.939
